Laboratory results as given in PubChem BioAssay (NCI).
This is part of a sample that, as a whole, favours compounds with a hit. Of some 79,000 tested, about 15% had one in any assay. Calls of active or inactive are those of the source. Rule as the data show it: active = growth inhibition above about 70%; inactive = the rest.

Columns and labels:
[1] = NCI Yeast Anticancer Drug Screen. Data for the rad50 strain (AID 155);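 also: 0% = growth of vehicle-only cultures of the same strain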; details: S. cerevisiae rad50 strain growth inhibition, active compounds read high
Procedure, shortened: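 Inhibition values express reduced yeast growth in compound-treated cultures relative to vehicle-treated controls.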

[2] = NCI Yeast Anticancer Drug Screen. Data for the mec2-1 strain (AID 157); details: S. cerevisiae mec2-1 strain, active compounds read high
Procedure, shortened: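 Strain: mec2-1 (DNA repair/cell cycle alteration). Compound exposure, then growth measured; inhibition expressed relative to vehicle.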

[3] = NCI Yeast Anticancer Drug Screen. Data for the sgs1 mgt1 strain (AID 161);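 also: 0% = growth of cultures given vehicle only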; details: S. cerevisiae sgs1 mgt1 strain, active compounds read high
Procedure, shortened: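 Mutant yeast exposed to compound; growth scored against vehicle-only wells.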

[4] = NCI Yeast Anticancer Drug Screen. Data for the cln2 rad14 strain (AID 165);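 also: 0% = growth equal to vehicle treated cultures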; details: S. cerevisiae cln2 rad14 strain, active compounds read high
Procedure, shortened: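 Compounds are applied to the cln2 rad14 yeast strain, and growth is then compared with that of vehicle-treated cultures to give inhibition.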

[5] = NCI Yeast Anticancer Drug Screen. Data for the bub3 strain (AID 167); details: S. cerevisiae bub3 mutant strain, active compounds read high
Procedure, shortened: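 Steps: expose the mutant yeast strain to compound; grow alongside vehicle-treated cultures; measure growth; express inhibition against the vehicle cultures.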

[6] = NCI Yeast Anticancer Drug Screen. Data for the mlh1 rad18 strain (AID 175); details: S. cerevisiae mlh1 rad18 strain growth inhibition, active compounds read high
Procedure, shortened: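 Read-out is yeast growth inhibition, calculated against vehicle-only controls. The compound was applied to a strain engineered with DNA damage repair alterations.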

[7] = at 5.0 µM (retest, dose inferred, filed as 0.5)
[8] = at 50.0 µM (retest, dose inferred, filed as 5.0)

Measured: growth inhibition

CC1=C(C(=O)Nc2ccc(C)cc2C)C(c2cccc([N+](=O)[O-])c2)C(C(=O)Nc2ccc(C)cc2C)=C(C)N1
active: [2]; [8] 74%
inactive: [1]; [7] -17% | [1]; [8] 50% | [1]; at 50.0 µM 28.6% | [2]; [7] 12% | [2]; at 50.0 µM 38.5% | [3]; [7] -4% | [3]; [8] 47% | [3]; at 50.0 µM 33% | [4]; [7] 10% | [4]; [8] 42% | [4]; at 50.0 µM 36.6% | [5]; [7] 14% | [5]; [8] 69% | [5]; at 50.0 µM 37.2% | [6]; [7] 4% | [6]; [8] 44% | [6]; at 50.0 µM 41.1%

O=C1C(=O)c2ccccc2C(O)=C1C(c1ccccc1)c1ccccc1
inactive: [1]; [7] 42% | [1]; at 50.0 µM 53.5% | [2]; [7] 39% | [2]; at 50.0 µM 66% | [3]; [7] 57% | [4]; [7] 27% | [4]; at 50.0 µM 58.2% | [5]; [7] 18% | [5]; at 50.0 µM 60.6% | [6]; [7] 54% | [6]; at 50.0 µM 62%
active: [1]; [8] 82% | [2]; [8] 85% | [3]; [8] 91% | [3]; at 50.0 µM 82.5% | [4]; [8] 83% | [5]; [8] 83% | [6]; [8] 90%

CCCCCN=Cc1c(O)c(O)c(C(C)C)c2cc(C)c(-c3c(C)cc4c(C(C)C)c(O)c(O)c(C=NCCCCC)c4c3O)c(O)c12
inactive: [1]; [7] 2% | [1]; [8] 43% | [1]; at 50.0 µM 14.8% | [2]; [7] -44% | [2]; [8] 17% | [2]; at 50.0 µM 62.9% | [3]; [7] 2% | [3]; [8] 50% | [4]; [7] 1% | [4]; [8] 11% | [4]; at 50.0 µM 20.4% | [5]; [7] -2% | [5]; [8] 40% | [5]; at 50.0 µM 30% | [6]; [7] 1% | [6]; [8] 25% | [6]; at 50.0 µM 68.5%
active: [3]; at 50.0 µM 71.8%

O=C1NC(Cc2ccccc2)C(=O)O1 (configuration not stated)
inactive: [1]; [7] 0% | [1]; [8] -6% | [1]; at 50.0 µM -2.1% | [2]; [7] -2% | [2]; [8] -3% | [2]; at 50.0 µM 3.35% | [3]; [7] -3% | [3]; [8] 13% | [3]; at 50.0 µM 11.1% | [4]; [7] -11% | [4]; [8] 6% | [4]; at 50.0 µM -13.8% | [5]; [7] -1% | [5]; [8] -2% | [5]; at 50.0 µM 43.9% | [6]; [7] -1% | [6]; [8] -6% | [6]; at 50.0 µM 4.25%

C=CCNC(=S)N/N=C(/c1ccccn1)C(C)C
inactive: [1]; [7] 1% | [1]; [8] 40% | [2]; [7] -1% | [2]; [8] 36% | [3]; [7] -2% | [4]; [7] -4% | [4]; [8] 28% | [5]; [7] -2% | [5]; [8] 41% | [6]; [7] -2% | [6]; [8] 69%
active: [1]; at 50.0 µM 89.8% | [2]; at 50.0 µM 98.5% | [3]; [8] 80% | [3]; at 50.0 µM 96.9% | [4]; at 50.0 µM 91.3% | [5]; at 50.0 µM 96.3% | [6]; at 50.0 µM 96%

O=C(C(=S)c1ccccc1)N(Cc1ccccc1)Cc1ccccc1
active: [1]; at 50.0 µM 79.3% | [2]; at 50.0 µM 88.9% | [3]; at 50.0 µM 95.9% | [5]; at 50.0 µM 93.8% | [6]; at 50.0 µM 94.4%
inactive: [1]; [7] -2% | [1]; [8] 44% | [2]; [7] 1% | [2]; [8] 25% | [3]; [7] 0% | [3]; [8] 48% | [4]; [7] 0% | [4]; [8] 27% | [4]; at 50.0 µM 59.4% | [5]; [7] 4% | [5]; [8] 41% | [6]; [7] 2% | [6]; [8] 50%

CCOC(=O)C1(C#N)C(=O)CSC1=Nc1ccccc1Cl (configuration not stated)
inactive: [1]; [7] -7% | [1]; [8] -14% | [1]; at 50.0 µM -5.95% | [2]; [7] -16% | [2]; [8] -11% | [2]; at 50.0 µM -8.75% | [3]; [7] -4% | [3]; [8] -2% | [3]; at 50.0 µM 25% | [4]; [7] 13% | [4]; [8] 17% | [4]; at 50.0 µM -9.95% | [5]; [7] -14% | [5]; [8] -10% | [5]; at 50.0 µM 18.4% | [6]; [7] -33% | [6]; [8] -54% | [6]; at 50.0 µM -3.4%

CC(O)CCCOC(c1ccccc1)(c1ccccc1)c1ccccc1 (configuration not stated)
inactive: [1]; [7] 19% | [2]; [7] 9% | [3]; [7] 17% | [4]; [7] 15% | [5]; [7] 28% | [6]; [7] 19%
active: [1]; [8] 97% | [1]; at 50.0 µM 86.5% | [2]; [8] 97% | [2]; at 50.0 µM 83.8% | [3]; [8] 95% | [3]; at 50.0 µM 80.8% | [4]; [8] 94% | [4]; at 50.0 µM 82.7% | [5]; [8] 93% | [5]; at 50.0 µM 80.5% | [6]; [8] 96% | [6]; at 50.0 µM 84.4%

O=C(O)c1ccc([N+](=O)[O-])cc1.[Ag]
active: [1]; [7] 99% | [1]; [8] 99% | [1]; at 50.0 µM 98.8% | [2]; [7] 100% | [2]; [8] 99% | [2]; at 50.0 µM 99.3% | [3]; [7] 99% | [3]; [8] 99% | [3]; at 50.0 µM 99.5% | [4]; [7] 99% | [4]; [8] 99% | [4]; at 50.0 µM 98.9% | [5]; [7] 99% | [5]; [8] 99% | [5]; at 50.0 µM 99.2% | [6]; [7] 99% | [6]; [8] 99% | [6]; at 50.0 µM 99.2%
